# Results reported in PubChem BioAssay (NCATS).
# Values without a mark were called inactive. Inconclusive results are not listed. Activity calls are given as the source filed them. Calls come from the whole dose curve; as a rule, active = well fitted curve in the direction sought with a large enough effect; inconclusive = small, poorly fitted or top-dose-only effect, or another doubt; inactive = no such curve, though single readings can be large; an effect the other way counts as inactive or inconclusive.
# Tests used:
# [1] = target: Cytochrome P450 3A4 (Homo sapiens) (UniProt P08684); assay: qHTS Assay for Inhibitors and Substrates of Cytochrome P450 3A4 (AID 884); note: nearly all actives have a fitted effect of over 50% in size; note: potency is the fitted concentration of half-maximal effect; for activity change, negative = inhibition: series mostly up to about 57 µM; % is set by controls: 0 for no effect and ±100 for the full control effect
# Cytochrome P450 3A4 (Homo sapiens), sequence (P08684 whole entry, looked up): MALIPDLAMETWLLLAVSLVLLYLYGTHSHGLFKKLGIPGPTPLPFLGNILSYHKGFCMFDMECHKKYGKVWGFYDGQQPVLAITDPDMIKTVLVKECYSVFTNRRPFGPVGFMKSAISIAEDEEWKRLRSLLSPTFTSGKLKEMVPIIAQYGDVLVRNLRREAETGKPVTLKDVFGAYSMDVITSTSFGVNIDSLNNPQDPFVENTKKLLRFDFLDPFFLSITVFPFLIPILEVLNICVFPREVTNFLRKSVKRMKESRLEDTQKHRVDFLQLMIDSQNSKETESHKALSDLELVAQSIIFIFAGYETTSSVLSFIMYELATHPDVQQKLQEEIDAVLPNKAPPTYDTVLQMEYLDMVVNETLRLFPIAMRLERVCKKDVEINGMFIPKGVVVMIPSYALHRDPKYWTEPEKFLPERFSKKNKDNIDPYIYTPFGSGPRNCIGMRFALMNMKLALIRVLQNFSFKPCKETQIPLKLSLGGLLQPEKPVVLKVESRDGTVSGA
# How it was run: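 Luminescent readout of luciferin produced by CYP3A4 (20 nM) dealkylation of Luciferin-PPXE, 25 uM (its KM). NADPH-driven reaction ran 60 min at RT after 10 min compound preincubation; data scaled to 57 uM ketoconazole as 100% inhibition.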
# [2] = target: Cytochrome P450 3A4 (Homo sapiens) (UniProt P08684); assay: qHTS Assay for Activators of Cytochrome P450 3A4 (AID 885); note: nearly all actives have a fitted effect of over 65% in size; note: potency is the fitted concentration of half-maximal effect
# How it was run: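 Using 20nM recombinant human CYP3A4 in potassium phosphate (200mM), substrate Luciferin-PPXE at 25uM, luminescent luciferin detection followed a 60-min RT NADPH reaction; data scaled to 57 uM ketoconazole.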
# [3] = target: Cytochrome P450 2C9 (Homo sapiens) (UniProt P11712); assay: qHTS Assay for Inhibitors and Substrates of Cytochrome P450 2C9 (AID 883); note: nearly all actives have a fitted effect of over 60% in size; note: potency is the fitted concentration of half-maximal effect; for activity change, negative = inhibition: % is set by controls: 0 for no effect and ±100 for the full control effect
# Cytochrome P450 2C9 (Homo sapiens), sequence (P11712 whole entry, looked up): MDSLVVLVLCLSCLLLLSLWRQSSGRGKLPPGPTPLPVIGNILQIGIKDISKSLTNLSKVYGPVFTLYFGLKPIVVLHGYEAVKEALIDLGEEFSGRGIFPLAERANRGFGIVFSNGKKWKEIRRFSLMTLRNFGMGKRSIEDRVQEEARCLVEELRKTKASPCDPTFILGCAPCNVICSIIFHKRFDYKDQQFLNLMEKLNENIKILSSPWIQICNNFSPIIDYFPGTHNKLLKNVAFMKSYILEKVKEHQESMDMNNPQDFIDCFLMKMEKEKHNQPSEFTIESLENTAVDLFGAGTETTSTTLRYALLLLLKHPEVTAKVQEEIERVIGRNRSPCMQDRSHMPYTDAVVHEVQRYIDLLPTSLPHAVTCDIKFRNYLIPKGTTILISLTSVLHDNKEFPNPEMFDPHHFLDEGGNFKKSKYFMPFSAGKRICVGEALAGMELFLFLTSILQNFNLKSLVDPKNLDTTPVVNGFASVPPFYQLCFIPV
# How it was run: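 Turnover of Luciferin-H (100uM, KM) by 10nM human CYP2C9 was measured over 60 min at 37C with NADPH regeneration; inhibitors and some substrates reduce luminescence. Data normalized to sulphaphenazole 57uM.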
# [4] = target: Cytochrome P450 2D6 (Homo sapiens) (UniProt P10635); assay: qHTS Assay for Inhibitors and Substrates of Cytochrome P450 2D6 (AID 891); note: nearly all actives have a fitted effect of over 60% in size; note: potency is the fitted concentration of half-maximal effect;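 for activity change, negative = inhibition: luciferin methyl ether substrate demethylated by CYP2D6 with NADPH regeneration; % is set by controls: 0 for no effect and ±100 for the full control effect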
# Cytochrome P450 2D6 (Homo sapiens), sequence (P10635 whole entry, looked up): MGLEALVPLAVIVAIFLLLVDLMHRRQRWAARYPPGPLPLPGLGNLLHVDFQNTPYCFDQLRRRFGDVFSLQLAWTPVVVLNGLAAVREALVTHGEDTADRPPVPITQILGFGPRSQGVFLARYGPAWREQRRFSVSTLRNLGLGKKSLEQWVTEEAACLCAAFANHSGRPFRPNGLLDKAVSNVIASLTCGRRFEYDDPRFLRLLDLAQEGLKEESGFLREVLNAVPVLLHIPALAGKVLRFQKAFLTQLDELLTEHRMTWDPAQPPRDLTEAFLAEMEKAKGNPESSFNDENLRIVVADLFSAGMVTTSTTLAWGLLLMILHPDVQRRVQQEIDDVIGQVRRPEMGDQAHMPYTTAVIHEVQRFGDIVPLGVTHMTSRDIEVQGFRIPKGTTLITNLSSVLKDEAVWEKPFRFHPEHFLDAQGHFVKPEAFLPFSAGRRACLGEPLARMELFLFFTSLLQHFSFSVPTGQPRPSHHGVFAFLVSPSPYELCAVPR
# How it was run: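 Luminescent read-out of luciferin formed by 5 nM human CYP2D6 demethylating 30 uM Luciferin-ME EGE (Km level) over 60 min at room temperature after NADPH regeneration addition. Data normalized to full inhibition by 1.43 uM quinidine.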
# [5] = target: Cytochrome P450 2C19 (Homo sapiens) (UniProt P33261); assay: qHTS Assay for Inhibitors and Substrates of Cytochrome P450 2C19 (AID 899); note: nearly all actives have a fitted effect of over 60% in size; note: potency is the fitted concentration of half-maximal effect; for activity, negative = inhibition: % is set by controls: 0 for no effect and ±100 for the full control effect
# Cytochrome P450 2C19 (Homo sapiens), sequence (P33261 whole entry, looked up): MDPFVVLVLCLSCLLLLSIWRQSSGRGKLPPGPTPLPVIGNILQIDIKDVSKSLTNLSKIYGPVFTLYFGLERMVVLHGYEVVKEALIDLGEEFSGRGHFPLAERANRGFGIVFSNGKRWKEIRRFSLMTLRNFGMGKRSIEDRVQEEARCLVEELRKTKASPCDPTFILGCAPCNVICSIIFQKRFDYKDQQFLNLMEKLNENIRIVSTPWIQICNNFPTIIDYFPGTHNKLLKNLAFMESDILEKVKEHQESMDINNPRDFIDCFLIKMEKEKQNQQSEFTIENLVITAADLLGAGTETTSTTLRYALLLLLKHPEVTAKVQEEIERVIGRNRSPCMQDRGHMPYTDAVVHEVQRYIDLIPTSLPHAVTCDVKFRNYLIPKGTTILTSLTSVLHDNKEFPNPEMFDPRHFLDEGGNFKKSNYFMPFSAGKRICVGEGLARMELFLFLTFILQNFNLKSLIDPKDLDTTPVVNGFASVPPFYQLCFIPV
# How it was run: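 Reactions contain 5nM enzyme, 10uM Luciferin-H EGE (KM) and 50mM KPO4; compound preincubates 10 min at 37C, NADPH regeneration starts turnover for 60 min. Luminescence after detection reagent gives activity.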
# [6] = target: Alpha-galactosidase (Coffea arabica) (UniProt Q42656); assay: Counterscreen for Glucocerebrosidase Inhibitors: qHTS Assay for Coffee Bean alpha-Galactosidase at pH 5.9 (AID 998);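 note: plate controls were uninhibited enzyme for no effect and no-enzyme basal signal for full effect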
# Alpha-galactosidase (Coffea arabica), sequence (Q42656 whole entry, looked up): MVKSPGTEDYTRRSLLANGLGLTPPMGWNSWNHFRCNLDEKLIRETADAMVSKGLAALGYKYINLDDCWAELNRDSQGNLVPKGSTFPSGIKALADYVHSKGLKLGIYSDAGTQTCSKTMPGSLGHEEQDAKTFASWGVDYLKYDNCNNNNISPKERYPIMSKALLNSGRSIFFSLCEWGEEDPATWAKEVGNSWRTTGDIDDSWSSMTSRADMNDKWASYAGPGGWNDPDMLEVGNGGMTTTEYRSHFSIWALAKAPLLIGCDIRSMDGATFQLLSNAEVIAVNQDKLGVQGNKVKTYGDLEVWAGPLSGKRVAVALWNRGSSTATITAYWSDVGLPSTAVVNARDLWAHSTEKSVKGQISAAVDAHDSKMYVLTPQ
# How it was run: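 Fluorogenic 4-MU substrate hydrolysis, 80 uM substrate and 2 nM coffee bean alpha-galactosidase, pH 5.9 citrate buffer, 20 min at room temperature, then NaOH/glycine stop. Titration 0.7 nM–77 uM, normalized to no-enzyme and enzyme controls, AC50 via Hill equation.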
structure (smiles),measurement,setting,value
CC1=C(CC[C@H](C)CO)O[C@@H]2C[C@@H]3[C@H]4CC[C@H]5C[C@@H](O)CC[C@]5(C)[C@@H]4CC(=O)[C@@]3(C)[C@@H]12,"activity change, negative = inhibition",[1],87.6% [at 11.4 µM]
same,Potency,[2],3.98 µM (active)
c1cc(Cc2cnc[nH]2)ccn1,Potency,[1],3.98 µM (active)
same,Potency,[2],inactive
c1ccc(-c2cc3c(nc2-c2ccccc2)CCNC3)cc1,"activity change, negative = inhibition",[3],-10% [at 11.4 µM]
same,"activity change, positive = activation",[2],-45.7% [at 11.4 µM]
same,"activity change, negative = inhibition",[4],5.57% [at 11.4 µM]
same,"activity, negative = inhibition",[5],24.9% [at 11.4 µM]
CC(=O)[C@]1(O)CCC2C3C=C(Cl)C4=CC(=O)C5CC5[C@@]4(C)C3CC[C@]21C (stereo not given in full),Potency,[1],inactive
COC(=O)C1C(c2ccccc2)C2C(=O)c3c(OC)cc(OC)cc3O[C@@]12c1ccc(OC)cc1 (stereo not given in full),"activity change, negative = inhibition",[3],-4.65% [at 11.4 µM]
same,Potency,[1],3.98 µM (active)
same,"activity change, positive = activation",[2],-68.8% [at 11.4 µM]
same,"activity change, negative = inhibition",[4],-16.4% [at 11.4 µM]
CCCCCCCCCc1ccc(OCCOCCOCCOCCOCCOCCOCCOCCOCCO)cc1,Potency,[1],31.6 µM (active)
same,Potency,[2],inactive
CC1(C)C(=O)[C@@H]2OC2[C@@]2(C)C1CC(O)[C@]1(C)C2CC[C@@]2(C)C(c3ccoc3)OC(=O)C3OC312 (stereo not given in full),Potency,[1],1 µM (active)
same,Potency,[2],inactive
CCC1CN2CCC1CC2C(Oc1cc2ccccc2c2ccccc12)c1ccnc2ccc(O)cc12 (stereo not given),"activity change, negative = inhibition",[3],22% [at 11.4 µM]
same,"activity change, negative = inhibition",[1],-10.8% [at 11.4 µM]
same,"activity change, negative = inhibition",[4],-1.58% [at 11.4 µM]
same,"activity, negative = inhibition",[5],16.1% [at 11.4 µM]
CC1=C2C(=COC(C)C2C)C(=O)C(C(=O)O)=C1O (stereo not given),Potency,[1],15.8 µM (active)
same,Potency,[2],inactive
COc1c(-c2ccccc2)oc2c(ccc3occc32)c1=O,Potency,[3],1 µM (active)
same,Potency,[2],inactive
same,Potency,[4],10 µM (active)
same,Potency,[5],3.98 µM (active)
C=C(CO)C1Cc2c(ccc3c2OC2COc4cc(OC)c(OC)cc4C2C3=O)O1 (stereo not given),Potency,[1],31.6 µM (active)
same,Potency,[2],inactive
COc1cc2c3cc1Oc1c(OC)c(OC)cc4c1[C@@H](Cc1ccc(O)c(c1)Oc1ccc(cc1)C[C@@H]3N(C)CC2)N(C)CC4,Potency,[1],20 µM (active)
same,Potency,[2],inactive
C[C@@]12CC[C@H]3[C@@H](CCC4=CC(=O)CC[C@]43C)[C@H]1CC[C@H]2C(=O)CO,Potency,[1],inactive
O=C1NO[C@@H]2CN[C@@H](C(=O)O)[C@H]12,Potency,[1],inactive
CCC(C)C(=O)OC1C[C@@]2(C)C(c3ccoc3)OC(=O)CC23OC2(C)OC34C(OC(=O)C(C)C)[C@]3(O)C(OC(=O)C5(C)OC5C)[C@]5(C)CC3(O)[C@](C)(C5CC(=O)OC)C14O2 (stereo not given in full),Potency,[1],2.51 µM (active)
same,Potency,[2],inactive
COc1cc2c(cc1O)C(CCc1ccc(Cl)cc1)N(C)CC2 (stereo not given),Potency,[1],inactive
CN1CCc2nc(CO)c(CO)cc2C1,"activity change, negative = inhibition",[3],21.8% [at 11.4 µM]
same,"activity change, negative = inhibition",[1],-11.6% [at 11.4 µM]
same,"activity change, negative = inhibition",[4],-13.1% [at 11.4 µM]
same,"activity, negative = inhibition",[5],81.3% [at 11.4 µM]
CC(=O)OC1CC[C@@]2(C)C3CC(=O)[C@]4(C)C(C(C)=O)=CCC4C3CC[C@H]2C1 (stereo not given in full),Potency,[1],inactive
same,Potency,[2],5.01 µM (active)
CC[C@H](C(=O)[C@H](C)[C@H](O)[C@H](C)CCc1ccc(C)c(O)c1C(=O)O)[C@H]1O[C@](CC)([C@@H]2CC[C@@](O)(CC)[C@H](C)O2)C[C@H]1C,Potency,[1],7.94 µM (active)
O=[N+]([O-])c1ccc(S(=O)(=O)Cc2ccccc2)c([N+](=O)[O-])c1,Potency,[3],3.16 µM (active)
same,"activity change, positive = activation",[2],-105% [at 11.4 µM]
same,Potency,[5],2 µM (active)
O=C1NO[C@H]2[C@@H]1CN[C@@H]2C(=O)O,Potency,[1],inactive
CCCCCCCCCC[Si](C)(C)CCC(=O)N[C@@H](Cc1ccc(C)cc1)c1ccccc1,Potency,[3],inactive
same,outcome,[6],inactive
CC(=O)OC1C[C@]2(C)C(C(C)=O)CCC2C2CCC3=CC(=O)CC[C@@]3(C)C12 (stereo not given in full),Potency,[1],7.94 µM (active)
same,Potency,[2],inactive
CC1Cc2c(cnc3c2CN(C)CC3)CO1 (stereo not given),"activity change, negative = inhibition",[3],12.6% [at 11.4 µM]
same,"activity change, negative = inhibition",[1],-13.4% [at 11.4 µM]
same,"activity change, negative = inhibition",[4],10.1% [at 11.4 µM]
same,"activity, negative = inhibition",[5],9.03% [at 11.4 µM]
